An excerpt weighted towards active compounds, which were near 2.2% of everything screened.
NLRP3 yeast inh: inhibitors of NALP3 inflammasome in yeast; Yeast reconstituted NLRP3/ASC/caspase-1, beta-gal luminescence, 24 h; inhibition, % at 10 µM; actives 0.39% (n = 330,000); AID 2825;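 active = inhibition of 50% or more; inactive = inhibition below 50%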;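 note: plate controls were induced DMSO wells for no effect and uninduced yeast grown without galactose for full effect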
dFosB act-1: enhances mouse delta FosB homodimer DNA binding; P13346; purified delta FosB, TAMRA-CDK5 oligo fluorescence polarization; percent of positive-control signal above neutral wells; activation, % at 25 µM; actives 0.99% (n = 340,000); AID 493131;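 active = mean activation above about 17%, with every replicate also reaching it, limit read from the data, passing the limit was not always enough; inconclusive = only one of the two conditions met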
Target sequence (P13346 whole entry, looked up): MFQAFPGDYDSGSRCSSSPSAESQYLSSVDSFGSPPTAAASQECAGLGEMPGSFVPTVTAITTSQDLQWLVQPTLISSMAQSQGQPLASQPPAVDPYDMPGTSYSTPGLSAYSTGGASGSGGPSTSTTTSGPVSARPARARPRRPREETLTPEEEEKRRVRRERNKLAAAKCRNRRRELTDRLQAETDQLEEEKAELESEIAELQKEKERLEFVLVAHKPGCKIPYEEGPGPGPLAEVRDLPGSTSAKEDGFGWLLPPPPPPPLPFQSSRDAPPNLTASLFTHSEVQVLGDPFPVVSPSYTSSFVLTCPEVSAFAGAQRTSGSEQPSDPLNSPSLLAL
EBNA-1 inhibitor: blocks EBNA-1 binding to DNA. EBNA-1 DNA binding, fluorescence polarization. inhibition, % at 14.8 µM. actives 0.34% (n = 300,000). AID 1950; in the data active = inhibition above about 28%
PolyA inh: yeast polyadenylation inhibition; activity score, % at 12 µM; actives 0.02% (n = 300,000); S. cerevisiae SKY197-pL101 polyadenylation reporter, beta-gal luminescence; efflux-impaired pdr1/pdr3 knockout yeast; score 100 = 6 SD above DMSO; AID 1875;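 active = lowest replicate activity score at least 50, where 100 means six control SD above control mean; inconclusive = lowest score under 50 but half or more replicates reach 50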;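 note: yeast exposed to compound for 9 h at 30 °C; higher score means more reporter readthrough which indicates perturbed polyadenylation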
ZTA DNA inh: counter-screen for EBNA-1 inhibitors: inhibitors of Epstein-Barr virus ZTA; P03206; ZTA-DNA binding, fluorescence polarization; inhibition, % at 11 µM; actives 0.15% (n = 320,000); in the data active = inhibition above about 33%
Target sequence (P03206 whole entry, looked up): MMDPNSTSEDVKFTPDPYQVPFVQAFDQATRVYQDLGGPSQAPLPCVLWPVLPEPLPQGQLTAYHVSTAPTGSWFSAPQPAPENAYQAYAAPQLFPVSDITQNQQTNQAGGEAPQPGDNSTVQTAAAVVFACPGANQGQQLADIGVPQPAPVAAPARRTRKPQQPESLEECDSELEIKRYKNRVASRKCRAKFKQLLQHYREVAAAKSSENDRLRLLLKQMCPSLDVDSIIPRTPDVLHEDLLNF
NALP1 yeast inh: NALP1 inhibition | S. cerevisiae NALP1/ASC/caspase-1 growth, X-gal OD620, 72 h | inhibition, % at 10 µM | actives 0.61% (n = 280,000) | AID 2071; in the data active = inhibition mostly above about 24%, no sharp cut-off; inactive = mostly below about 32%
dFosB act-2: delta FosB (mouse) homodimer activation; shares compounds with dFosB act-1; purified delta FosB, TAMRA-CDK5 oligo fluorescence polarization; normalised: neutral wells 0, positive control 100; activation, % at 24.9 µM; 2,400 tested, under 10 active; AID 588690;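 active = highest replicate activation at or above 34% and every replicate reaching that threshold; inconclusive = meets only one of the two criteria; inactive = meets neither criterion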;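 note: higher polarization means more probe DNA bound by delta FosB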
Numbers without * were called inactive; ? = inconclusive; . = no result given.

SMILES	NLRP3 yeast inh	dFosB act-1	EBNA-1 inhibitor	PolyA inh	ZTA DNA inh	NALP1 yeast inh	dFosB act-2
S=C(Nc1ccc(Cl)c(Cl)c1)N1CCCC1	16.2	-2.3	-3.9	-29.4	2.4	11.2	.
S=c1[nH]nc(-c2cc(-c3ccccc3)n[nH]2)n1/N=C/c1ccccc1	15.6	11.4	4.8	12.0	8.1	.	.
Cc1ccccc1NC(=O)CSc1nnc(NC(=O)c2ccco2)s1	25.7	38.6*	2.4	8.6	-16.9	15.6	-0.1
COc1cc(-c2cc(C(=O)Nc3cccc(S(=O)(=O)N(C)C)c3)c3ccccc3n2)cc(OC)c1OC	13.7	40.8*	2.0	-11.6	-10.4	2.6	5.0
Cc1ccc(NC(=O)c2ccc(OC(=O)CCN3C(=O)c4ccccc4C3=O)cc2)cc1	1.5	35.0*	-0.9	-3.1	-8.5	27.5	0.3
COc1cccc(Cn2cnc3c(NS(=O)(=O)c4ccc(Cl)cc4)c(C)c(C)cc32)c1	6.4	17.1*	9.7	17.3	8.4	16.0	1.3
O=C(COC(=O)c1ccccc1NC(=O)c1ccco1)NCc1ccc2c(c1)OCO2	27.5	30.4*	18.4	-4.0	-3.1	8.0	2.3
O=C(Nc1cc(Br)ccc1O)c1cc(-c2ccc3c(c2)OCO3)on1	5.4	76.6*	-14.2	-2.3	4.0	13.8	1.0
Cc1ccc2nc(NC(=O)CN(C)S(=O)(=O)c3cccc4nsnc34)sc2c1	-0.7	20.6*	-11.1	13.7	-3.6	20.8	1.7
Cn1c(N)c(C(=O)CSc2nn(-c3ccc(F)cc3)c(=S)s2)c(=O)n(C)c1=O	-0.6	52.1*	.	.	-6.9	.	0.3
CC1CCN(c2ccccc2NC(=O)c2ccc(Br)o2)CC1	0.7	-9.6	10.2	-7.0	-8.0	-7.7	.
Cc1ccnc2nc(C(=O)OCC(=O)Nc3ccc([N+](=O)[O-])cc3Br)nn12	1.5	4.6	.	.	4.3	.	.
CCN(CC(=O)NCCCN1CCOCC1)S(=O)(=O)c1ccc(Cl)cc1	8.1	0.2	-4.5	2.7	-6.0	18.3	.
CCOc1cc(/C=N/NC(=O)C(=O)NCc2ccc3c(c2)OCO3)ccc1OCC(=O)N1CCOCC1	-9.6	19.7*	-17.3	8.8	5.6	25.7	0.3
O=C(COc1ccccc1Cl)Nc1cc(Cl)ccc1O	.	22.0*	.	4.4	.	10.3	-1.4
COc1ccc(S(=O)(=O)N2CCC(C(=O)Nc3ccc(S(=O)(=O)N4CCCC4)cc3)CC2)cc1OC	-2.1	-1.3	-8.2	21.7	2.7	.	.
COC(=O)c1ccc(NC(=O)c2sc3nc(-c4ccccc4)cn3c2C)cc1	11.0	25.6*	-7.3	37.7	-15.9	11.9	1.2
CSc1ccccc1NC(=O)c1cc(-c2ccc3c(c2)OCO3)on1	18.9	7.7	1.4	5.1	11.0	8.0	.
CC1(C)Oc2ccc(C(=O)Nc3ccccc3)cc2N(CC#N)C1=O	9.9	-6.2	5.6	0.2	-4.7	20.1	.
COc1ccc(NC(=O)c2cc(-c3ccc4c(c3)OCO4)on2)cc1OC	0.6	32.9*	-17.2	3.8	7.0	19.5	2.0
Nc1ncnc2c1ncn2[C@@H]1O[C@H](CNC(=O)[C@@H]2CCC(=O)N2)[C@@H](O)[C@H]1O	.	6.5	.	.	.	.	.
Cc1c(C(=O)Nc2ccccc2)cnn1-c1ccccc1	47.9	-3.0	11.3	-9.8	-15.7	.	.
Cc1c(C2=CCN(S(=O)(=O)c3ccc(Br)cc3)CC2)c2ccccc2n1C	12.1	31.9*	13.8	-1.8	8.1	29.6	-7.6
Cc1ccc2c(c1)NC(=O)[C@@]1(C)[C@@H](c3ccccc3)[C@H]3COc4ccccc4[C@@H]3N1C2=O	15.3	2.3	-3.8	.	-11.6	.	.
CC12CN(C(=O)c3ccccc3Br)CC(C)(CN(C(=O)c3ccccc3Br)C1)C2=O	19.8	-1.8	8.0	-3.0	0.1	2.5	.
SMILES	NLRP3 yeast inh	dFosB act-1	EBNA-1 inhibitor	PolyA inh	ZTA DNA inh	NALP1 yeast inh	dFosB act-2
NC(=O)CC(NC(=O)Cc1ccc(Br)cc1)c1ccc(NCc2ccc(F)c(F)c2)c([N+](=O)[O-])c1 (configuration not stated)	9.1	52.0*	-9.1	5.2	-11.0	.	-3.5
O=C(Oc1ccc(/C=N/NC(=O)c2ccccc2O)cc1)c1ccccc1	5.5	4.5	8.9	-10.1	-4.6	47.8	.
O=C(N/N=C/c1ccc(O)cc1)c1cc(-c2ccc3c(c2)OCO3)n[nH]1	-4.8	12.8	-0.3	8.1	2.4	19.2	.
O=C(CN1C(=O)S/C(=C\c2ccccn2)C1=O)Nc1ccc(F)cc1	18.3	48.2*	.	.	.	7.6	0.8
Cc1nonc1NC(=O)c1oc2ccc(F)cc2c1C	20.3	28.9*	6.5	12.6	-1.1	8.9	1.8
O=C(CN1CSCC1=O)N1CCN(S(=O)(=O)c2ccc(Cl)cc2)CC1	2.9	-1.6	.	.	4.2	.	.
Cc1csc(Nc2nc(N)c(C(=O)Nc3cc(Cl)ccc3F)o2)n1	12.2	19.8*	8.2	-0.7	-4.5	11.4	2.3
C[C@H](CO)N1C[C@H](C)[C@@H](CN(C)S(=O)(=O)c2cccs2)Oc2c(NS(=O)(=O)c3ccccc3)cccc2C1=O	11.7	-2.9	.	.	.	.	.
Cc1c(C)c2c(c(C)c1O)CCC(C)(C(=O)O)O2 (configuration not stated)	-8.6	-2.0	0.5	.	12.0	.	.
COC(=O)c1ccc(NC(=O)c2c(C(=O)Nc3ccccc3)sc3nc(C)cc(=O)n23)cc1	18.7	91.8*	4.2	.	7.0	-7.9	0.8
CC1(NC(=O)Nc2cc([N+](=O)[O-])ccc2O)CCS(=O)(=O)C1 (configuration not stated)	22.7	0.5	.	.	-15.7	.	.
O=C(CC(NC(=O)C(F)(F)F)c1ccccc1)Nc1nnc(CCc2ccccc2)s1 (configuration not stated)	-7.5	19.0*	-11.7	1.7	-13.6	15.9	4.5
O=C(CSc1nnnn1-c1ccc(Cl)cc1)NC(=O)Nc1ccc2c(c1)OCCO2	15.3	21.2*	19.9	13.1	5.6	7.7	6.6
CN(CC(=O)Nc1ccc(F)cc1)C(=O)CCc1nc2sc3c(c2c(=O)[nH]1)CCCC3	13.3	11.5	-6.5	0.2	0.2	.	.
Cc1nc(NC(=O)CCc2ccccc2)sc1C	29.1	-7.8	0.6	-5.5	2.1	19.4	.
NC(=O)c1cnccc1C=Cc1ccccc1	.	-1.8	.	.	.	.	.
CCc1ccccc1NC(=O)c1ccc2nc(N3CCOCC3)sc2c1	18.0	-6.1	-7.9	17.8	-0.3	7.2	.
CCCOc1ccc(C(=O)CCC(=O)OCC(=O)N2CCN(S(=O)(=O)c3ccc(C)cc3C)CC2)cc1	.	-13.0	.	.	.	.	.
O=C(COC(=O)c1cc(Cl)ccc1O)Nc1ccc2c(c1)OCCO2	12.2	29.7*	.	.	2.0	.	0.8

High-throughput results as filed in PubChem BioAssay.
